Laboratory results from PubChem BioAssay AID1159580 (chemical genetic matrix, 2015).
Hit rate of the full screen: of about 5,500 compounds, about 2,000 (36%) were called active. Inconclusive results (about 18%) are left out. Some of the results follow. A number with no mark means an inactive call. Cut-off read from the data, not from the text of the source: active = normalized growth mostly below about 0.91 (no sharp cut-off); inconclusive = no clear call, values can overlap the other calls; inactive = mostly above about 0.92.

Experiment: chemical genetic growth profiling, strain panel (AID 1159580);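 note: tested at 20 µM; growth read once vehicle control cultures reached saturation at 30 °C; 1 = growth at the plate median or of vehicle wells; lower values mean less growth of the strain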
Settings: S. cerevisiae deletion strains, growth OD

SMILES: C#Cc1cccc(N=Cc2cc(Cl)cc(Br)c2O)c1
- normalized growth (locus YAR019C, strain CDC15, hits give low values): 0.101 (active)
- normalized growth (locus YBL105C, strain PKC1, hits give low values): 0.0988 (active)
- normalized growth (locus YBR135W, strain CKS1, hits give low values): 0.128 (active)
- normalized growth (locus YBR136W, strain MEC1, hits give low values): 0.107 (active)
- normalized growth (locus YBR160W, strain CDC28, hits give low values): 0.134 (active)
- normalized growth (locus YDL017W, strain CDC7, hits give low values): 0.1 (active)
- normalized growth (locus YDL028C, strain MPS1, hits give low values): 0.108 (active)
- normalized growth (locus YDL101C, strain DUN1, hits give low values): 0.165 (active)
- normalized growth (locus YDL108W, strain KIN28, hits give low values): 0.122 (active)
- normalized growth (locus YDL214C, strain PRR2, hits give low values): 0.103 (active)
- normalized growth (locus YDR052C, strain DBF4, hits give low values): 0.451 (active)
- normalized growth (locus YDR054C, strain cdc34, hits give low values): 0.482 (active)
- normalized growth (locus YDR226W, strain ADK1, hits give low values): 0.534 (active)
- normalized growth (locus YDR477W, strain SNF1, hits give low values): 0.117 (active)
- normalized growth (locus YER123W, strain YCK3, hits give low values): 0.112 (active)
- normalized growth (locus YER133W, strain GLC7, hits give low values): 0.114 (active)
- normalized growth (locus YFL009W, strain cdc4, hits give low values): 0.108 (active)
- normalized growth (locus YFL029C, strain CAK1, hits give low values): 0.0962 (active)
- normalized growth (locus YFR003C, strain YPI1, hits give low values): 0.11 (active)
- normalized growth (locus YFR019W, strain FAB1, hits give low values): 0.107 (active)
- normalized growth (locus YFR028C, strain CDC14, hits give low values): 0.104 (active)
- normalized growth (locus YGR040W, strain KSS1, hits give low values): 0.13 (active)
- normalized growth (locus YGR052W, strain FMP48, hits give low values): 0.127 (active)
- normalized growth (locus YGR092W, strain DBF2, hits give low values): 0.114 (active)
- normalized growth (locus YHR030C, strain SLT2, hits give low values): 0.127 (active)
- normalized growth (locus YHR079C, strain IRE1, hits give low values): 0.125 (active)
- normalized growth (locus YHR082C, strain KSP1, hits give low values): 0.157 (active)
- normalized growth (locus YHR205W, strain SCH9, hits give low values): 0.021 (active)
- normalized growth (locus YIL147C, strain SLN1, hits give low values): 0.112 (active)
- normalized growth (locus YJL095W, strain BCK1, hits give low values): 0.135 (active)
- normalized growth (locus YJL128C, strain PBS2, hits give low values): 0.257 (active)
- normalized growth (locus YJL157C, strain FAR1, hits give low values): 0.0902 (active)
- normalized growth (locus YJR016C, strain ILV3, hits give low values): 0.103 (active)
- normalized growth (locus YJR066W, strain TOR1 (second series), hits give low values): 0.109 (active)
- normalized growth (locus YJR066W, strain TOR1, hits give low values): 0.137 (active)
- normalized growth (locus YKL048C, strain ELM1, hits give low values): 0.129 (active)
- normalized growth (locus YKL067W, strain YNK1, hits give low values): 0.109 (active)
- normalized growth (locus YKL101W, strain HSL1, hits give low values): 0.128 (active)
- normalized growth (locus YKL193C, strain SDS22, hits give low values): 0.108 (active)
- normalized growth (locus YKL203C, strain TOR2, hits give low values): 0.113 (active)
- normalized growth (locus YLR113W, strain HOG1, hits give low values): 0.132 (active)
- normalized growth (locus YLR133W, strain CKI1, hits give low values): 0.106 (active)
- normalized growth (locus YLR403W, strain SFP1, hits give low values): 0.0146 (active)
- normalized growth (locus YML070W, strain DAK1, hits give low values): 0.13 (active)
- normalized growth (locus YMR001C, strain CDC5, hits give low values): 0.0999 (active)
- normalized growth (locus YMR205C, strain PFK2 (second series), hits give low values): 0.12 (active)
- normalized growth (locus YMR277W, strain FCP1, hits give low values): 0.108 (active)
- normalized growth (locus YNL006W, strain LST8, hits give low values): 0.0957 (active)
- normalized growth (locus YNL020C, strain ARK1, hits give low values): 0.11 (active)
- normalized growth (locus YNL161W, strain CBK1, hits give low values): 0.107 (active)
- normalized growth (locus YNL183C, strain NPR1, hits give low values): 0.156 (active)
- normalized growth (locus YNL207W, strain RIO2, hits give low values): 0.119 (active)
- normalized growth (locus YNL222W, strain SSU72, hits give low values): 0.095 (active)
- normalized growth (locus YNL307C, strain MCK1 (second series), hits give low values): 0.114 (active)
- normalized growth (locus YOL078W, strain AVO1, hits give low values): 0.104 (active)
- normalized growth (locus YOL136C, strain PFK27, hits give low values): 0.1 (active)
- normalized growth (locus YOR061W, strain CKA2, hits give low values): 0.115 (active)
- normalized growth (locus YOR119C, strain RIO1, hits give low values): 0.11 (active)
- normalized growth (locus YOR231W, strain MKK1, hits give low values): 0.119 (active)
- normalized growth (locus YOR329C, strain SCD5, hits give low values): 0.0917 (active)
- normalized growth (locus YPL031C, strain PHO85, hits give low values): 0.116 (active)
- normalized growth (locus YPL153C, strain RAD53, hits give low values): 0.127 (active)
- normalized growth (locus YPL204W, strain HRR25, hits give low values): 0.13 (active)
- normalized growth (locus YPL209C, strain IPL1, hits give low values): 0.102 (active)
- normalized growth (locus YPL256C, strain CLN2, hits give low values): 0.16 (active)
- normalized growth (locus YPR025C, strain CCL1, hits give low values): 0.101 (active)
- normalized growth (strain NNK1, hits give low values): 0.108 (active)
- normalized growth (strain TSCII, hits give low values): 0.102 (active)

SMILES: O=C(NCC1CCCCN1)c1cc(OCC(F)(F)F)ccc1OCC(F)(F)F (stereo not given)
- normalized growth (locus YAL040C, strain CLN3, hits give low values): 0.988
- normalized growth (locus YCL061C, strain MRC1 (second series), hits give low values): 1
- normalized growth (locus YDR150W, strain NUM1, hits give low values): 1.01
- normalized growth (locus YDR363W, strain ESC2, hits give low values): 1.01
- normalized growth (locus YER002W, strain NOP16, hits give low values): 0.987
- normalized growth (locus YGR229C, strain SMI1, hits give low values): 1.03
- normalized growth (locus YNL175C, strain NOP13, hits give low values): 0.989
- normalized growth (locus YNL197C, strain WHI3, hits give low values): 0.986
- normalized growth (locus YNL224C, strain SQS1, hits give low values): 1.04
- normalized growth (locus YNL322C, strain KRE1, hits give low values): 0.995
- normalized growth (locus YOR083W, strain WHI5 (second series), hits give low values): 1.01
- normalized growth (locus YPL241C, strain CIN2, hits give low values): 0.998
